# p53ts 39C tox: kills p53ts cells at the nonpermissive temperature; H1299-p53A138V viability at 39C, ATP luminescence, 24 h; Potency, µM (titrated, usually from 46.1 µM), inactives show at the highest dose activity change, negative = cell killing, usual class: cytotoxic; 130,000 tested, 1.5% active; AID 902; also: nearly all actives have a fitted effect of over 55% in size
# HPGD block: inhibitors of human 15-hydroxyprostaglandin dehydrogenase (HPGD); P15428; purified HPGD, NADH fluorescence kinetic, PGE2 substrate; Potency, µM, for the others: at the highest dose activity change, negative = inhibition, hits mostly inhibitors; 150,000 tested, 4.3% active; active = well fitted inhibition curve with a large enough effect, not every such curve was filed as active; inconclusive = small, poorly fitted or top-dose-only effect, or another doubt; inactive = no such curve, though single readings can be large or run the other way
#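 NADH formation kinetics: reaction with 30 uM PGE2 and 1 mM NAD+ (final), 20 nM enzyme, Tris-HCl pH 8 with Tween 20, after 15 min compound preincubation at room temperature. Fluorescence change, last versus first of five reads.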
# p53ts 32C kill: p53ts cell cytotoxicity, permissive temperature; H1299-p53A138V at 32C, ATP luminescence viability, 24 h; Potency, µM (series often up to 46.1 µM), for inactives: top-dose activity change, negative = cytotoxicity, usual class: cytotoxic; 130,000 tested, 0.93% active;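 also: 0% = DMSO and -100% = full killing by reference compound; nearly all actives have a fitted effect of over 55% in size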
#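 ATP-content luminescence (ATPlite) read-out after 24 h compound exposure at 32C in H1299-p53A138V cells (600/well). Tested up to 46 uM. Normalized to DMSO (0%) and 100 uM tamoxifen (100% killing); Hill-fit AC50.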
# ALOX12 inhib: inhibitors of human 12-lipoxygenase (ALOX12) | 150,000 tested, 0.12% active | P18054 | Potency, µM (titrated, usually from 57.1 µM), for the others: at the top dose activity change, negative = inhibition, usual class: inhibitors | purified 12-hLO, xylenol orange hydroperoxide absorbance; also: nearly all actives have a fitted effect of over 55% in size
# Target sequence (P18054 whole entry, looked up): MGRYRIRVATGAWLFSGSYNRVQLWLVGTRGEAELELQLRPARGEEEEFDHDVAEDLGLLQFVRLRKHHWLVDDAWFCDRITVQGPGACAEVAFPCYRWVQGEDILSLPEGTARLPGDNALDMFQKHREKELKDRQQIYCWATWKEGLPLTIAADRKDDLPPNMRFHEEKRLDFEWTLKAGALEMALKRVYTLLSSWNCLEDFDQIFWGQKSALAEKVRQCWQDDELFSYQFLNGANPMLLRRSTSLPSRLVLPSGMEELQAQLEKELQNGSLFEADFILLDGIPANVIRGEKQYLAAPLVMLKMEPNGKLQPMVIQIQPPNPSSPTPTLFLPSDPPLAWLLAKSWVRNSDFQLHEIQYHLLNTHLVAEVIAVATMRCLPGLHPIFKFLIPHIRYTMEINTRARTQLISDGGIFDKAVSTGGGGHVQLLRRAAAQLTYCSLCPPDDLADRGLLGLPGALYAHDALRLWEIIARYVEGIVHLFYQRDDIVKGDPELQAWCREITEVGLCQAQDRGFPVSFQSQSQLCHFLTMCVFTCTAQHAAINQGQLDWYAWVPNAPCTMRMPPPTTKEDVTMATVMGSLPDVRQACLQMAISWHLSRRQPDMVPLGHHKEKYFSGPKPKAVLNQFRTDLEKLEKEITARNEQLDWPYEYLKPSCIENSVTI
#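 150 nM 12hLO, 25 mM Hepes pH 7.0 + 0.01% Triton X-100; cpd preinc 15 min RT; 40 uM arachidonic acid, 30 min RT; Fe-XO 30 min; A573/A405 ratio as read-out.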
# The depositor's hits bear a star; ? = inconclusive; · = no result shown; [ ] = remark or other dose. Compounds with a hit are over-represented: about 4.4% of the library has one in this group of screens. Unless noted, calls follow the shape of the dose curve; as a rule, active = well fitted curve in the direction sought with a large enough effect; inconclusive = small, poorly fitted or top-dose-only effect, or another doubt; inactive = no such curve, though single readings can be large; an effect the other way counts as inactive or inconclusive. Unless noted, % is scaled to controls: 0 for no effect and ±100 for the full control effect; potency is read from the fitted curve at half-maximal effect.
SMILES,p53ts 39C tox,HPGD block,p53ts 32C kill,ALOX12 inhib
Nc1nc(-c2ccc3c(c2)NC(=O)CO3)cs1,·,18µM*,·,-17%
O=C(/C=C/c1cn(CC(O)CN2CCCCCC2)c2ccccc12)c1ccc(Br)cc1 (stereo not drawn),?,·,-4%,·
COc1ccccc1-n1c(=O)n(C)c2c(C(N)=O)nc(-c3cccc(OC)c3OC)nc21,-25%,·,5%,·
O=C(CSC1CCCCC1)Nc1ccccc1Br,·,18µM*,·,0%
CCOC(=O)c1c(S(=O)(=O)N2CCCC(C(=O)Nc3cccc(Cl)c3)C2)c(C)n(C)c1C (stereo not drawn),-5%,·,1%,·
O=C(COC(=O)CCSc1ccccc1)NCc1ccccc1Cl,-8%,18µM*,·,3%
COc1cccc2sc(N(Cc3cccnc3)C(=O)Cc3ccccc3)nc12,-2%,·,0%,·
CN(C)c1nc2c(c(=O)[nH]c(=O)n2C)n1Cc1ccccc1Br,·,18µM*,·,3%
Cc1onc(-c2c(F)cccc2Cl)c1C(=O)OCN1C(=O)c2ccccc2C1=O,-4%,1.4µM*,-6%,-9%
COc1ccc(N(C)C(=O)c2cnc(N3CCN(c4ncccn4)CC3)c3ccccc23)cc1,·,28µM*,·,-2%
Cc1cc(-c2n[nH]c(=S)n2-c2ccccc2)nn1C,·,-19%,·,0%
COc1ccc2c(CNCc3ccc(Cl)cc3)c(C(=O)O)n(Cc3ccccc3C)c2c1,-22%,·,-5%,·
O=S(=O)(/N=S1/CC=CCN1S(=O)(=O)c1ccccc1)c1ccccc1 (stereo not drawn),-6%,7.9µM*,7%,-21%
Cc1sc2ncnc(SCC(=O)N3CCCC3=O)c2c1C,10%,25µM*,9%,-3%
COc1ccc(-n2nc(C(=O)Nc3cccc(C)n3)c3c4ccccc4n(C)c3c2=O)cc1,23%,·,2%,·
CC(=O)OCC1OC(Oc2cc(OC(C)=O)c3c(=O)cc(-c4ccc(OC(C)=O)c(OC(C)=O)c4)oc3c2)C(OC(C)=O)C(OC(C)=O)C1OC(C)=O (stereo not drawn),-25%,-19%,-27%,-1%
COc1ccc(NS(=O)(=O)c2ccc(NC(=O)N3CCCC3)cc2)cc1,-13%,·,-3%,·
S=c1[nH]nc(-c2cccnc2)n1/N=C/c1cccs1,·,-15%,·,-2%
O=C1c2ccccc2NC(c2ccc(-c3cccc([N+](=O)[O-])c3)o2)N1O (stereo not drawn),·,18µM*,·,-30%
CCc1ccc(C(=O)CSc2n[nH]c(C)n2)cc1,1%,35µM*,0%,-18%
COc1ccc(NS(=O)(=O)c2ccc3oc(SC4CCOC4=O)nc3c2)cc1 (stereo not drawn),·,32µM*,·,-6%
Cc1ccc(Cn2nnc3c(=O)[nH]c(C4CCN(C(=O)c5cccs5)CC4)nc32)cc1,-15%,14µM*,-9%,-17%
COc1ccc(C(=O)/C=C/c2ccc(OC3CSC3)cc2)cc1OC,·,14µM*,·,-18%
CSc1ccc(/C=C/c2nc3ccccc3n2S(=O)(=O)c2ccc(Br)cc2)cc1,1.1µM*,·,3.2µM*,·
CCOC(=O)CSc1n[nH]c(-c2ccco2)n1,-4%,?,2%,-2%
SMILES,p53ts 39C tox,HPGD block,p53ts 32C kill,ALOX12 inhib
c1ccc2c(c1)ncc1nncn12,11%,·,15%,·
CCOC(=O)c1cccc(NC(=O)c2cc3ccccn3n2)c1,13µM*,·,10µM*,·
Cc1cc(OCCCn2c(CCNC(=O)C3CCCCC3)nc3ccccc32)ccc1Cl,13µM*,·,?,·
Cc1cc(C)n2nc(SCC3COc4ccccc4O3)nc2n1 (stereo not drawn),-12%,7.1µM*,-8%,-2%
Cc1ccc(C(=O)NCc2ccc(Cl)c(Cl)c2)o1,1%,13µM*,-4%,-2%
CCOc1ccc(C2C(=O)N(C3CCCCCC3)CC(=O)N2CCc2ccc(OC)c(OC)c2)cc1OC (stereo not drawn),-24%,·,-2%,·
Cc1ccc(O)c(C2=Nc3ccccc3N=C(c3ccc([N+](=O)[O-])cc3)C2)c1,·,-14%,·,2%
Cc1cccc(C)c1NC(=O)c1csc2c1CCCC2,-6%,·,2%,·
CCOC(=S)N/C(=N\S(=O)(=O)c1ccc(C)cc1)c1ccccc1,·,25µM*,·,-1%
Cc1ccc2[nH]c(-c3ccccc3)cc(=O)c2c1,5µM*,?,6.3µM*,-2%
O=C(O)Cc1ccc(NC(=S)NCc2ccco2)cc1,·,-12%,·,2%
COC1=C(Nc2ccc(C)cc2)C(=O)c2ccccc2C1=O,·,11µM*,·,-3%
O=C(COCc1cc(-c2ccc3c(c2)OCO3)on1)NCc1ccc(F)cc1,·,·,-4%,·
Cn1c(NC(=O)c2cc(-c3ccc4c(c3)OCO4)nc3ccccc23)cc(=O)n(C)c1=O,13µM*,-10%,16µM*,-27%
COc1ccccc1Oc1cc(C#N)c(C#N)cc1-n1nnc2ccccc21,12%,-19%,28%,-9%
COc1ccc(CCNS(=O)(=O)c2c(C)nc3sccn3c2=O)cc1OC,-5%,·,4%,·
Cc1ccc(Cn2c(SCC(=O)NCc3ccccc3Cl)nc3ccsc3c2=O)cc1,10µM*,·,7%,·
O=C(C1CCCN(Cc2ccccc2Br)C1)N1CCCCC1 (stereo not drawn),0%,25µM*,-3%,-5%
CNC(=O)/C(C#N)=C/c1ccc(-c2ccc(OC)cc2[N+](=O)[O-])o1,·,7.1µM*,·,-4%
O=C1N=c2ccccc2=C1c1c(O)n(-c2cccc(F)c2)[nH]c1=O,·,5.6µM*,·,1%
O=C(c1ccc(COc2ccccc2[N+](=O)[O-])o1)N1CCCCCC1,·,25µM*,·,-7%
COc1ccc(CCNC(=O)c2ccc3c(c2)nc2n3CCOC2)cc1OC,?,·,-2%,·
O=C(c1ccccc1)c1ccc(OCCCN2CCCCC2)cc1,·,-8%,·,-2%
N#Cc1cc2c(nc1SCc1ccccc1)CCCCC2,·,-8%,·,-4%
COc1ccc(-c2cn3nc(N4CCCC(C(=O)Nc5cc(Cl)ccc5OC)C4)sc3n2)cc1 (stereo not drawn),·,·,3%,·
SMILES,p53ts 39C tox,HPGD block,p53ts 32C kill,ALOX12 inhib
CNc1nc(-c2ccccc2C(F)(F)F)nc2ccccc12,-14%,-9%,8%,6%
COc1cccc2oc(-c3ccccc3)cc(=O)c12,7.9µM*,?,10µM*,0%
O=C1NC(=Nc2ccccc2)S/C1=C\C=C\c1ccco1,·,28µM*,·,?
Cc1ccc(Nc2nnns2)cc1C,12%,22µM*,2%,-8%
CCOC(=O)c1c(-c2ccc(C)o2)csc1NC(=O)CSc1nnc(C)s1,-12%,?,12%,-15%
CC1(C)C(=O)C=C[C@@]2(C)C1C=C[C@@]1(C)C2CC[C@@]2(C)C(c3ccoc3)OC(=O)C3OC312 (stereo partly drawn),79%,1%,?,-1%
Cc1ccc(CNS(=O)(=O)c2ccc3[nH]c4c(c3c2)CCCC4)cc1,·,·,-7%,·
O=C(OCc1cc(=O)n2c(n1)sc1ccccc12)c1ccc(O)cc1,·,14µM*,·,-4%
O=C(NCCOC(=O)c1ccc(C(=O)OCCNC(=O)c2ccccc2)o1)c1ccccc1,4%,7.9µM*,12%,-9%
